In PubChem BioAssay (EPA / NIEHS):
Several values for one entry are separate records, joined by “and”; a condition that tells them apart may be missing. Equal entries are not always repeated. Inconclusive results are not listed. The source holds several records for some structures; these can differ, active in one and inactive in another. Activity calls are given as the source filed them. How the source made its calls, unless noted: active means hit-call score of the fitted dose curve at least 0.9, where 1 is the maximum; inactive means score below 0.9.

What was measured:
[1] = read-out: Monocyte Chemoattractant Protein-1 (MCP1), CCL2 (gene 6347); test: BSK_SAg_MCP1: BioMAP Diversity Plus: SAg Assay for Monocyte Chemoattractant Protein-1 (MCP1) Biomarker Activity (AID 2283090); conditions: primary human HUVEC with PBMC; actives raise or lower the signal
Outline: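 Values derive from bidirectional fitting of ELISA-measured MCP1 against DMSO controls. Readings were taken 24 h after dosing human vascular endothelial cells co-cultured with peripheral blood mononuclear cells under superantigen stimulation.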

[2] = read-out: E-selectin (Homo sapiens) (UniProt P16581); test: BSK_SAg_Eselectin: BioMAP Diversity Plus: SAg Assay for Eselectin Biomarker Activity (AID 2283091); conditions: primary human HUVEC with PBMC; actives raise or lower the signal
Outline: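 Cell-surface E-selectin is read by ELISA at 24 h in the SAg co-culture of HUVEC and PBMC. Curves are fitted in both directions relative to DMSO. Parallel SRB total-protein staining tracks overt toxicity.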

[3] = read-out: Monokine induced gamma interferon (MIG), CXCL9 (gene 4283); test: BSK_SAg_MIG: BioMAP Diversity Plus: SAg Assay for Monokine induced gamma interferon (MIG) Biomarker Activity (AID 2283092); conditions: primary human HUVEC with PBMC; actives raise or lower the signal
Outline: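 Endothelial cells and PBMC were co-cultured, exposed to test chemicals, and sampled 24 h later. MIG was measured by ELISA, and responses were fitted in both directions relative to DMSO.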

[4] = BSK_SAg_PBMCCytotoxicity: PBMC Cytotoxicity Assessment in the BioMAP Diversity Plus: SAg Assay (AID 2283093); conditions: primary human HUVEC with PBMC;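 further: PBMC viability measured as Alamar Blue reduction fluorescence at 546/580 nm; fitted both ways against DMSO so a hit may be loss or gain of signal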;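 on AC50: PBMC superantigen activated with SEB plus TSST-1 one hour after compound addition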
Outline: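 Alamar Blue reduction (6 h, ex/em 546/580 nm) read after 90 h culture of PBMC pre-dosed 1 h then stimulated with SEB plus TSST-1, 20 ng/mL each. Gain or loss of signal fitted relative to DMSO.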

[5] = BSK_SAg_Proliferation: Cell Proliferation Assessment in the BioMAP Diversity Plus: SAg Assay (AID 2283095); conditions: primary human HUVEC with PBMC;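 further: relative cell number as total protein by SRB absorbance in sub-confluent culture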
Outline: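 HUVEC/PBMC co-culture, 96-well. TCA-fixed (10%), 0.1% SRB stain, A560 at 96 h. Protein content used as viability readout; bidirectional fitting vs DMSO control.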

[6] = BSK_SAg_SRB: Viability Assessment in the BioMAP Diversity Plus: SAg Assay (AID 2283096); conditions: primary human HUVEC with PBMC;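 further: cells read one day after compound addition; hits may be either gain or loss of signal compared with DMSO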
Outline: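 SRB absorbance at 560 nm served as the viability read-out. Cells (HUVEC plus peripheral blood mononuclear cells) were TCA-fixed and stained 24 h post-dosing; activity fitted in both directions against DMSO controls.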

[7] = biological target: human CYP19A1, CYP19A1 (gene 1588) (UniProt P11511); test: NVS_ADME_hCYP19A1: NovaScreen (NVS) CYP450-related Enzyme Activity (ADME) Assay for human CYP19A1 (AID 2283098; active means hit-call score of the fitted dose curve at least 0.9, where 1 is the maximum;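 on AC50: potency for inhibitors seen as loss of fluorescent enzyme signal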)
Outline: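 Primary testing was in duplicate at a single 10 uM concentration, with actives followed up in concentration-response series. Fluorescence read-out of recombinant enzyme activity at 0.5 h, cell-free. Acetonitrile was the negative-control baseline.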

[8] = biological target: human CYP1A1, CYP1A1 (gene 1543) (UniProt P04798); test: NVS_ADME_hCYP1A1: NovaScreen (NVS) CYP450-related Enzyme Activity (ADME) Assay for human CYP1A1 (AID 2283100; active means hit-call score of the fitted dose curve at least 0.9, where 1 is the maximum)
Outline: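 Chemicals were first tested in duplicate at 10 uM, and those passing a 30% inhibition threshold were rerun as concentration series topping at 20 uM. Fluorescence read-out of recombinant enzyme turnover after 1 h, relative to acetonitrile.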

[9] = biological target: human CYP2A6, CYP2A6 (gene 1548) (UniProt P11509); test: NVS_ADME_hCYP2A6: NovaScreen (NVS) CYP450-related Enzyme Activity (ADME) Assay for human CYP2A6 (AID 2283099; active means hit-call score of the fitted dose curve at least 0.9, where 1 is the maximum)
Outline: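 Compounds screened at 10 uM (duplicate) and, if active, titrated to a 20 uM top concentration against insect-cell-expressed CYP2A6. Loss of fluorescent product signal after 0.5 h, relative to acetonitrile baseline, indicates inhibition.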

Measured: AC50

Sequence of human CYP1A1, CYP1A1 (gene 1543) (P04798 whole entry, looked up): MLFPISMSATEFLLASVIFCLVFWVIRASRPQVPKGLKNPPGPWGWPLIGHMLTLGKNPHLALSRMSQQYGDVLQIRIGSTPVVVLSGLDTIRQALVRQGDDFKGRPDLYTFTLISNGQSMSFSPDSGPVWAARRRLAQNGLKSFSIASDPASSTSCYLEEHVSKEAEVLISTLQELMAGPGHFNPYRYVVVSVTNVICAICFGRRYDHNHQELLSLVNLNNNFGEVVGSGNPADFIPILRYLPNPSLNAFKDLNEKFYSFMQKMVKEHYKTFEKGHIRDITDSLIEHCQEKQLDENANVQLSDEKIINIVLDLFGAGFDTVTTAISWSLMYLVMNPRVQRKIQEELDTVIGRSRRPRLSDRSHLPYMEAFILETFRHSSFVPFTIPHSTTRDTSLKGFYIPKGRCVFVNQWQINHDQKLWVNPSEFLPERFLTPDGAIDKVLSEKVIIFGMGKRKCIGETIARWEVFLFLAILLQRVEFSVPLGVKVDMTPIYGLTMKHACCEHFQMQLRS
Sequence of human CYP19A1, CYP19A1 (gene 1588) (P11511 whole entry, looked up): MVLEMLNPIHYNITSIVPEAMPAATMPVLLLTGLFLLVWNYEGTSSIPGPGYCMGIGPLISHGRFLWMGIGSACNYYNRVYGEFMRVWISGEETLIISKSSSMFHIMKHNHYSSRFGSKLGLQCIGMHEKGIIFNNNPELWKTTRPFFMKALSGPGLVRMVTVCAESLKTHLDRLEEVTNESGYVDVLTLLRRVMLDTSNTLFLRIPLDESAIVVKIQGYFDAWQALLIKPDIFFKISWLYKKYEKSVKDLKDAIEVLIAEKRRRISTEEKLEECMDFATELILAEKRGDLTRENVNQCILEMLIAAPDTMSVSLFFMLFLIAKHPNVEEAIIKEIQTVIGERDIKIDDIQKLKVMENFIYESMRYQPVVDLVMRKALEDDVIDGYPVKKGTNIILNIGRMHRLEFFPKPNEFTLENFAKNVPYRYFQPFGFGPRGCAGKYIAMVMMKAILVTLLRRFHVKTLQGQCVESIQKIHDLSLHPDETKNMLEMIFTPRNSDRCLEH
Sequence of human CYP2A6, CYP2A6 (gene 1548) (P11509 whole entry, looked up): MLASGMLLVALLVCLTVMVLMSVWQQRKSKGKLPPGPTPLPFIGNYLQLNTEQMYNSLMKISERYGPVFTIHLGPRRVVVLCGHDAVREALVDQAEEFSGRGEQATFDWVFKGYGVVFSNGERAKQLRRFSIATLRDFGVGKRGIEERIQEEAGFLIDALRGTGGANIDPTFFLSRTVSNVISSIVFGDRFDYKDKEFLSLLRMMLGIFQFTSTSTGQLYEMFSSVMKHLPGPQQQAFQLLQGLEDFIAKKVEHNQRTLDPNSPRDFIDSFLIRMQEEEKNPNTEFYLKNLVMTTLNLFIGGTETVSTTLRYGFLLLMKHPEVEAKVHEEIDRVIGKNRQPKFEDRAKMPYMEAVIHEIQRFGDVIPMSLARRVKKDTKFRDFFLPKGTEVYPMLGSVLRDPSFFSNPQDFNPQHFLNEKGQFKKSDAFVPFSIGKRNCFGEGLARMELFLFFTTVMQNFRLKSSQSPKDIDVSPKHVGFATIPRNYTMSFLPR
Sequence of E-selectin (Homo sapiens) (P16581 whole entry, looked up): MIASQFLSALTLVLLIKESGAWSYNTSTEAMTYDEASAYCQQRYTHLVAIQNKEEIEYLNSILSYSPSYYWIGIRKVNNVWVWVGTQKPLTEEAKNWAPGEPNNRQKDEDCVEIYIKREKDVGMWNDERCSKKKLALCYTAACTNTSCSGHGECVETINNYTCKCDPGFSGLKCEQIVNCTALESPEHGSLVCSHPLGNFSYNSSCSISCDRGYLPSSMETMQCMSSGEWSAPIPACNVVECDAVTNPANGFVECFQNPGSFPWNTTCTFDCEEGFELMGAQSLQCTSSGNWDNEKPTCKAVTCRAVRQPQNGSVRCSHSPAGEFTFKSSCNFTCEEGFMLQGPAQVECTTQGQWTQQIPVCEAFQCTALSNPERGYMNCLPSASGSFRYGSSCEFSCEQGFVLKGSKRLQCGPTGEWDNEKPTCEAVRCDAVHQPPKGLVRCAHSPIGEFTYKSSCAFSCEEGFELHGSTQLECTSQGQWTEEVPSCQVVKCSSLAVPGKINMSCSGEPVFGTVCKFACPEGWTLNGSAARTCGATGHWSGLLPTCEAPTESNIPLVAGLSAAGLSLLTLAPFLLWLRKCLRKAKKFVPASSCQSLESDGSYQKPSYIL

CCNc1nc(Cl)nc(NC(C)C)n1
active: [2] 13.9 µM
not listed: [9]
inactive: all other assays above

Cc1ccc(-c2c(Cl)nc(C#N)n2S(=O)(=O)N(C)C)cc1
active: [1] 24.7 µM | [2] 13.5 µM | [3] 28.8 µM | [5] 30 µM | [6] 25 µM
inactive: [4]

O=C(O)c1nc(Cl)ccc1Cl
not listed: [7] | [8] | [9]
inactive: all other assays above

CN(C)C(=S)SSC(=S)N(C)C
active: [1] 28.7 µM | [2] 24.8 µM | [3] 36.6 µM | [4] 3.87 µM | [6] 35.3 µM
inactive: [9]

CCCC1COC(Cn2cncn2)(c2ccc(Cl)cc2Cl)O1 (stereo not given)
active: [5] 20.7 µM | [7] 2.04 µM | [8] 7.82 µM
inactive: all other assays above

C=CCC1=C(C)[C@@H](OC(=O)[C@@H]2[C@@H](C=C(C)C)C2(C)C)CC1=O
active: [1] 33.2 µM | [2] 27.4 µM | [3] 38.9 µM | [4] 32.4 µM | [5] 33.8 µM | [6] 29.2 µM

COc1nc(NC(C)C)nc(NC(C)C)n1
not listed: [7] | [8] | [9]
inactive: all other assays above

COc1nc(C)nc(NC(=O)NS(=O)(=O)c2ccccc2CCC(F)(F)F)n1
not listed: [7] | [8] | [9]
inactive: all other assays above

C=CC1(C)OC(=O)N(c2cc(Cl)cc(Cl)c2)C1=O (stereo not given)
not listed: [7] | [9]
inactive: all other assays above

C=CCC1=C(C)C(OC(=O)C2C(C=C(C)C)C2(C)C)CC1=O (stereo not given)
active: [1] 34.9 µM [middle of 4 runs] | [2] 32.6 µM [middle of 4 runs] | [3] 39.6 µM [middle of 4 runs] | [4] 34 µM [middle of 4 runs] | [5] 30.9 µM [middle of 4 runs] | [6] 32.1 µM and 32.7 µM and 36.2 µM
inactive: [6] | [9]

CC(Oc1ccc(Cl)cc1Cl)C(=O)O (stereo not given)
not listed: [7] | [8] | [9]
inactive: all other assays above

Fc1ccc(Oc2ccnc3cc(Cl)cc(Cl)c23)cc1
active: [1] 28.2 µM | [2] 20.5 µM | [3] 30.6 µM | [4] 31.4 µM | [5] 22.7 µM | [6] 25.5 µM

COc1cnc(OC)n2nc(NS(=O)(=O)c3c(OCC(F)F)cccc3C(F)(F)F)nc12
not listed: [7] | [8] | [9]
inactive: all other assays above

CCOP(=S)(OCC)SCn1c(=O)oc2cc(Cl)ccc21
inactive: [3] | [4] | [7]
active: [1] 28.4 µM | [2] 29.4 µM | [5] 29 µM | [6] 31.9 µM | [9] 0.683 µM | [8] 0.513 µM

C#CCOS(=O)OC1CCCCC1Oc1ccc(C(C)(C)C)cc1 (stereo not given)
active: [1] 7.84 µM | [2] 4.02 µM | [3] 16.7 µM | [4] 14.6 µM | [5] 1.16 µM | [6] 10.8 µM
inactive: [7]

CCOC(=O)C(Cl)Cc1cc(-n2nc(C)n(C(F)F)c2=O)c(F)cc1Cl (stereo not given)
active: [5] 21.2 µM | [8] 5.46 µM
not listed: [7] | [9]
inactive: all other assays above

COC(=O)C=C(C)OP(=O)(OC)OC
not listed: [7] | [8] | [9]
inactive: all other assays above

CCCCC(CC)COC(=O)c1ccccc1C(=O)OCC(CC)CCCC (stereo not given)
inactive: [1] | [2] | [3] | [4]
active: [6] 5 µM | [7] 3.05 µM

CCON=C(CC)C1=C(O)CC(c2c(C)cc(C)cc2C)CC1=O (stereo not given)
not listed: [7] | [8] | [9]
inactive: all other assays above

OC(c1ccc(Cl)cc1)(c1cncnc1)c1ccccc1Cl (stereo not given)
active: [1] 25.5 µM | [2] 26.5 µM | [3] 32.9 µM | [4] 3.45 µM | [5] 11.7 µM | [6] 29.3 µM | [9] 2.37 µM | [8] 8.07 µM

CNC(=S)S
inactive: [1] | [3] | [7]
active: [2] 27.5 µM | [4] 14.7 µM | [5] 11.9 µM | [6] 23.3 µM

N#CC(CCc1ccc(Cl)cc1)(Cn1cncn1)c1ccccc1 (stereo not given)
active: [5] 8.6 µM
not listed: [9]
inactive: all other assays above

COP(=S)(OC)Oc1nc(Cl)c(Cl)cc1Cl
active: [2] 32 µM | [5] 20 µM
not listed: [7] | [9]
inactive: all other assays above

CON(C)C(=O)Nc1ccc(Cl)c(Cl)c1
active: [8] 3.72 µM
not listed: [9]
inactive: all other assays above

COc1ccc(C(c2ccc(OC)cc2)C(Cl)(Cl)Cl)cc1
inactive: [7]
active: [1] 27.1 µM | [2] 14.4 µM | [3] 30.7 µM | [4] 31.5 µM | [5] 12 µM | [6] 14.9 µM | [7] 3.76 µM

CCOC(=O)CC(SP(=S)(OC)OC)C(=O)OCC (stereo not given)
active: [9] 1.98 µM | [8] 2.87 µM
inactive: all other assays above

CC1COC(Cn2cncn2)(c2ccc(Oc3ccc(Cl)cc3)cc2Cl)O1 (stereo not given)
active: [1] 23.8 µM | [2] 13.1 µM | [3] 31.3 µM | [4] 33.2 µM | [5] 14.7 µM | [6] 29.6 µM | [7] 0.706 µM | [8] 1.63 µM
